For 16 molecules, growth inhibition results are on record in PubChem BioAssay (NCI).

About 79,000 compounds went through this panel and 15% of them were active in at least one assay; those are over-represented in the sample as a whole. Values without a mark were called inactive. Active and inactive are the calls of the source. No stated cut-off is given here; in the data, active means growth inhibition above about 70%; inactive means the rest.

A short description of the assay: NCI Yeast Anticancer Drug Screen. Data for the rad50 strain (AID 155).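 Further: 0% = growth of vehicle-only cultures of the same strain.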 The settings on record: S. cerevisiae rad50 strain growth inhibition; at 5.0 µM (retest, dose inferred, filed as 0.5); active compounds read high. The gist of the method: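 Vehicle-treated cultures provide the reference for the growth inhibition reported for compound-exposed, repair-deficient yeast.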
As to `CC1=C(C(=O)Nc2cccc3ccccc23)C(c2cccc([N+](=O)[O-])c2)C(C(=O)Nc2cccc3ccccc23)=C(C)N1`, the growth inhibition was 27%.

For `O=C1OC(c2ccc(O)cc2)Sc2ccccc21` (stereo unspecified), the growth inhibition was 6%.

With `CC(C)(C)c1ccc(-c2nc3ccccc3c(=O)o2)cc1`, the growth inhibition is -3%.

In the case of `O=C(N/C(=C/c1ccc(Cl)cc1Cl)c1nc2ccccc2s1)c1ccccc1`, the growth inhibition was 27%. Under `O=C(O)C/C(=C\c1ccco1)C(=O)O` stands -8%; under `CN(C)Cc1cc(N=Nc2ccc(Cl)c(Cl)c2)ccc1O`, -16%; under `CC(=O)OC1C(O)C(C)OC(OC(=O)C2CCC3C(C2)OC2(CC(OC(=O)/C=C/c4ccccc4)C(C)CO2)C32CO2)C1OC1OC(C)C(O)C(O)C1O` (stereo unspecified), 23%. As to `O=C1c2ccccc2C(=O)c2c(/C=C\N3CCCCC3)ccnc21`, the growth inhibition was 40%. Under `CCN(CC)c1ccc(NC(CC(O)c2ccccc2)c2ccccc2)cc1` (stereo unspecified) stands -14%.

Regarding `CCOC(=O)Nc1nc2ccc(SC#N)cc2s1`, the growth inhibition was 8%. The figure for `CSC(SC)C(SC)SC` is 1%; for `N#CC(C(=O)C(=O)Nc1ccc(Cl)cc1)c1c(Cl)cccc1Cl` (stereo unspecified) it is 12%.

On to `CN(/N=C\c1cccc([N+](=O)[O-])c1)C(c1cccc([N+](=O)[O-])c1)N(C)/N=C/c1cccc([N+](=O)[O-])c1` (stereo unspecified), for which the growth inhibition is -1%. The figure for `Oc1cc(Br)cc2cc(Br)cnc12` is 92% (active); for `COc1ccccc1C(C)c1ccc2ccccc2c1C(=O)O` (stereo unspecified) it is 11%. As for `Cc1ccnc2[nH]c3ccccc3c(=O)c12`, the growth inhibition is 29%.
